Data published in ChEMBL document CHEMBL3988442, “University of Dundee, Small-Polar-MMV Screening Library” (2021).
About 13,000 (27%) of roughly 48,000 compounds showed an effect of 50% or more. The list shows a part of the results.

tested on: Wolbachia pipientis; assay: Anti-Wolbachia Cell-Based Screen; type: functional; design: scale not given: in the data most compounds retested in dose-response had high values; conditions: 5 µM

In order of rising “Percent Effect” value:
1. O=C(O)C(F)(F)F.O=C(O)C(F)(F)F.O=C(O)C(F)(F)F.c1cncc(OCc2n[nH]c3c2CN(Cc2cccs2)C3)c1  -32.3%
2. CN(Cc1ccc([S+](C)[O-])cc1)c1ccc(Br)cn1 (stereo unspecified)  -27.32%
3. Cc1nc2c(c(C)c1CC(=O)NC(C)c1ccccc1)c(=O)[nH]n2C (stereo unspecified)  -24.46%
4. Cc1nc2c(c(C)c1CC(=O)Nc1ccccc1F)c(=O)[nH]n2C  -18.93%
5. CCN(CCn1cccn1)C(=O)CN1C(=O)OC[C@@H]1C(C)C  -18.11%
6. CCn1nc2c(cc1=O)CN(Cc1nc3ccccc3c(=O)[nH]1)CC2  -16.27%
7. Cc1occc1C(=O)N1Cc2nccn2CC(CN2CCOCC2)C1.O=C(O)C(F)(F)F (stereo unspecified)  -15.88%
8. Cc1scc(C(=O)N2CCC3(CC(=O)NC3=O)C2)c1-c1ccccc1 (stereo unspecified)  -14.34%
9. CCc1cnc(N2CCC3(CCN(CC)C3=O)CC2)nc1  -13.53%
10. CCNC(=O)Cc1c(C)nc2c(c1C)c(=O)[nH]n2C  -13.5%
11. CN(Cc1ccc([S+](C)[O-])cc1)c1cncc(Cl)n1 (stereo unspecified)  -12.95%
12. CN(C)CC(=O)N1Cc2cc(N(C)C)ccc2C1c1cnco1 (stereo unspecified)  -12.83%
13. CCCNC(=O)Cc1c(C)nc2c(c1C)c(=O)[nH]n2C  -12.53%
14. OC(COCc1ccccc1Cl)CN1CC(n2cccn2)C1 (stereo unspecified)  -11.39%
15. O=C(NS(=O)(=O)c1ccc(F)cc1)C1CCOc2ccccc21 (stereo unspecified)  -10.91%
16. O=C(O)C(F)(F)F.O=C(O)C(F)(F)F.c1ccc(OCc2n[nH]c3c2CN(Cc2cccs2)C3)nc1  -9.854%
17. CCc1cc(NCCNc2cccnc2)n2nccc2n1  -9.581%
18. COCCN1CCC2(CCN(CC3CC3)CC2)C1=O.O=C(O)C(F)(F)F  -9.065%
19. CC(C)C(C(=O)N(C)C)c1cccc(Cl)c1 (stereo unspecified)  -9.046%
20. COc1cc(F)ccc1N(C)Cc1ccncc1  -8.772%
21. CC1Cc2ccccc2N1Cc1occc1C(=O)OCC(N)=O (stereo unspecified)  -8.495%
22. Cc1ccc(C(C)NC(=O)Cc2c(C)nc3c(c2C)c(=O)[nH]n3C)o1 (stereo unspecified)  -8.138%
23. CCC(C)(NCC(N)=O)c1nccs1 (stereo unspecified)  -7.734%
24. Cc1nc2c(c(C)c1CC(=O)Nc1ccnn1C(C)C)c(=O)[nH]n2C  -7.188%
25. CN(C)c1cccc(C(=O)Nc2cn(C)c(=O)n(C)c2=O)c1  -7.07%
26. Cl.Cl.OC(CN1CCN(Cc2ccc(F)cc2)CC1)C1CC1 (stereo unspecified)  -6.832%
27. CNC(=O)C1CCC2(CCN(c3ncc(C)cn3)CC2)CO1 (stereo unspecified)  -6.735%
28. Cc1nc(CN2CCCC(CCNS(C)(=O)=O)C2)c[nH]1 (stereo unspecified)  -5.765%
29. CC(=O)N1CCCC1c1csc(Nc2cnccn2)n1 (stereo unspecified)  -5.394%
30. Cc1cc(C2CCC2)nc(N(C)Cc2cnccn2)n1  -5.292%
31. CCCn1nc2c(cc1=O)CN(CCCN1CCCC1=O)CC2  -4.188%
32. Cc1cc(C2CCCN(CCc3ccccn3)C2)n[nH]1 (stereo unspecified)  -3.98%
33. NC(=O)CN(C(=O)c1c[nH]c2ncccc12)C1CCCC1  -3.753%
34. CCN1CCC2(CCN(Cc3nccs3)CC2)C1=O.O=C(O)C(F)(F)F  -3.246%
35. CCOCCN1CCCC(c2cc(C(N)=O)[nH]n2)C1 (stereo unspecified)  -3.243%
36. O=C(O)C(F)(F)F.O=C(O)C(F)(F)F.c1ccc(COC[C@H]2CC[C@H]3[C@H](CCN3c3ncccn3)O2)nc1  -2.736%
37. O=C(NCC1CCOC1)N1CCN(Cc2ccc3c(c2)CCO3)CC1 (stereo unspecified)  -2.282%
38. CN(C)CCN(C)c1ccc(-c2nc(COc3ccccc3)no2)cn1  -2.014%
39. NC(=O)c1cc(C2CCCN(CCOCC(F)(F)F)C2)n[nH]1 (stereo unspecified)  -1.839%
40. COc1ccc(F)cc1CN1CCCC(c2cc(C(N)=O)[nH]n2)C1 (stereo unspecified)  -1.722%
41. CS(=O)(=O)N1CCCC12CCN(Cc1nccs1)C2.O=C(O)C(F)(F)F (stereo unspecified)  -1.689%
42. CCc1cnc(CN2CCCC(c3cc(C)[nH]n3)C2)o1 (stereo unspecified)  -1.395%
43. CC[C@H]1COCCN1C(=O)CCCn1nnc(-c2ccc(F)cc2)n1  -1.392%
44. O=C1OC2(CCNCC2)CN1CC(=O)N1CCCC1c1ccco1 (stereo unspecified)  -0.7494%
45. Cc1ccsc1CNC(=O)Cc1c(C)nc2c(c1C)c(=O)[nH]n2C  -0.5496%
46. COc1c(C(=O)N2CCC(COCc3ccccc3)C2)c(C)nn1C (stereo unspecified)  -0.4444%
47. Cc1ccc(C)c(NC(=O)Cc2c(C)nc3c(c2C)c(=O)[nH]n3C)c1  0.2479%
48. CS(=O)(=O)N1CCOC2(CCCN(c3ncc(F)cn3)C2)C1 (stereo unspecified)  0.4401%
49. CCn1nc2c(cc1=O)CN(Cc1cc(C)on1)CC2  0.747%
50. Cc1cnc(NC(=O)c2cccc(CN(C)Cc3ccno3)c2)s1  0.9625%
51. Cc1nc2c(c(C)c1CC(=O)NCc1cccc(C#N)c1)c(=O)[nH]n2C  1.091%
52. COCc1n[nH]c2c1CN(Cc1cccs1)C2.O=C(O)C(F)(F)F  1.549%
53. Cc1[nH]c(=O)[nH]c(=O)c1CN1CCCC(CCc2ccc(F)cc2F)C1 (stereo unspecified)  2.06%
54. OCCn1cc(CN2CCN(CCOCC(F)(F)F)CC2)cn1  2.281%
55. O=C(C1COCCO1)N1CCN(Cc2ccc3c(c2)CCO3)CC1 (stereo unspecified)  2.717%
56. Cn1ncc2c(N3CCN(C(N)=O)CC3)nc(C3CCCC3)nc21  2.978%
57. CSCCC(=O)N1CCC(Oc2cc(C)ccc2F)(C(=O)O)CC1  3.058%
58. O=C(O)C(F)(F)F.OCCOCc1n[nH]c2c1CN(Cc1ccco1)C2  3.715%
59. CCCN(CCC)S(=O)(=O)N(C)Cc1ccncc1  3.881%
60. Cc1cc(C)cc(NC(=O)Cc2c(C)nc3c(c2C)c(=O)[nH]n3C)c1  3.943%
61. Fc1ccc(CN2CCOC[C@H](Oc3cccnc3)C2)cc1  4.64%
62. Cc1c(F)cc(C(=O)NCC(F)(F)F)cc1NCC(=O)N(C)C  4.918%
63. COCCN1CCC2(CCN(Cc3cccs3)CC2)C1=O.O=C(O)C(F)(F)F  6.379%
64. CCOc1ccccc1NC(=O)CN(C)Cc1ccccc1Cl  6.554%
65. O[C@H]1CC[C@@H](Cc2cc(-c3ccc(F)cc3)on2)O[C@@H]1CNCC1CC1  6.759%
66. CCn1nc2c(cc1=O)CN(Cc1ccc(-n3cccn3)cc1)CC2  7.019%
67. Cc1n[nH]c(C)c1CNCC(O)c1cccc(Cl)c1.Cl (stereo unspecified)  7.117%
68. O=C(c1csnn1)N1CCc2[nH]nc(COc3cccc(Cl)c3)c2C1  7.373%
69. Oc1cccc(CN2C[C@H]3CC[C@@H]2CN(Cc2ccc(F)cc2)C3)c1  7.382%
70. COc1nc2c(cc1C(=O)N(C)Cc1[nH]nc3c1CCC3)CCC2  7.806%
71. CN(C)C(=O)c1n[nH]c2c1CCN(Cc1nccs1)C2  9.734%
72. CC(C)CCC(=O)NCC(=O)N1CCCCCC1c1ccco1 (stereo unspecified)  14.42%
73. Cc1noc(C)c1-c1n[nH]c2c1CN(S(=O)(=O)c1cccs1)CC2  16.83%
74. COc1cccc(CN2CCCCC2CN2CCOCC2)c1F (stereo unspecified)  24.12%
75. Cc1nc(N(C)C)nc(N(C)Cc2cnccn2)c1C  49.18%
76. O=C(CCc1ccco1)N1CCc2[nH]nc(COc3ccccc3)c2C1  91.35%
77. Cc1nc2c(c(C)c1CC(=O)NCc1ccc(F)cc1)c(=O)[nH]n2C  91.6%
78. COCC(=O)N1CCCC1c1csc(Nc2cnccn2)n1 (stereo unspecified)  91.87%
79. CCN1CCC2(CCN(c3ncccn3)CC2)C1=O.O=C(O)C(F)(F)F  93.98%
80. NC(=O)c1cc(C2CCCN(CCc3ccc4c(c3)CCO4)C2)n[nH]1 (stereo unspecified)  94.15%
81. NC(=O)c1cc(C2CCCN(Cc3ccc4c(c3)OCCO4)C2)n[nH]1 (stereo unspecified)  95.83%
82. O=C(C1CCCN(CCc2ccc3c(c2)CCO3)C1)N1CCCC1 (stereo unspecified)  96.85%
83. COCCN1CCC2(CCN(c3ncccn3)CC2)C1=O.O=C(O)C(F)(F)F  97.58%
84. CN(Cc1ccncc1)c1cncc(Br)c1  97.92%
85. O=C(CCc1cccs1)N1CCc2[nH]nc(COc3ccccc3)c2C1  98.05%
86. CS(=O)(=O)N1CCc2[nH]nc(Cc3cccs3)c2C1  98.95%
87. CC(C)COC(=O)N1[C@@H](c2ccco2)[C@@H](CO)C[C@]12CCCCNC2=O  102%
88. CC(C)(C)CC(=O)N1[C@@H](c2ccco2)[C@@H](CO)C[C@]12CCCCNC2=O  102.1%
89. Cc1cc(C2CCCN(CCc3ccc4c(c3)CCO4)C2)n[nH]1 (stereo unspecified)  104%
90. O[C@]12CC[C@H](CC1)N(Cc1ccc(F)cc1)C2CN1CCOCC1 (stereo partly specified)  104%
91. OCC1N(Cc2ccc(F)cc2)[C@H]2CC[C@]1(O)CC2 (stereo partly specified)  104.7%
92. CN(Cc1ccc([S+](C)[O-])cc1)c1cncc(Br)c1 (stereo unspecified)  105.7%
93. Cc1nc2c(c(C)c1CC(=O)NCc1ccccc1F)c(=O)[nH]n2C  107.2%
94. CN(Cc1cnccn1)c1cncc(Br)c1  109.1%
95. CCOC(=O)N1[C@@H](c2ccco2)[C@@H](CO)C[C@]12CCCCNC2=O  109.7%
96. Cc1ccc(CNC(=O)Cc2c(C)nc3c(c2C)c(=O)[nH]n3C)cc1  114.9%
97. CCC(=O)N1CCCC1c1csc(Nc2cnccn2)n1 (stereo unspecified)  122%
98. CCN1CCCc2cc(CN3CCc4nc(C)[nH]c(=O)c4C3)ccc21  122.7%
99. Cc1nc2c(c(C)c1CC(=O)NCc1ccco1)c(=O)[nH]n2C  144%
100. CCN1CCCc2cc(CN3CCc4c(nc(C)[nH]c4=O)C3)ccc21  149.4%
101. Cc1nc2c(c(C)c1CC(=O)NCc1cccs1)c(=O)[nH]n2C  165.2%
